As usually defined, the AC50 is the concentration giving half of the maximal activity seen.

For test [1] the following is noted: Ebola virus entry assay, green fluorescence channel.
For test [2] the following is noted: Ebola virus entry assay, blue channel fluorescence.
For test [3] the following is noted: Ebola virus entry assay, ratio channel.
The conditions of test [4]: Ebola virus entry assay, green channel fluorescence.
For test [5] the following is noted: Ebola virus entry assay, reporter ratio channel; Channel type: primary.

A number with no mark means an inactive call. For some of these results: Results with a measured potency or affinity are listed apart. Activity calls are given as the source filed them. The rule behind the calls is not given here.
Throughout, for efficacy: 0% is about no effect.

As for `NC(N)=NN=C(/C=C/c1ccc([N+](=O)[O-])o1)/C=C/c1ccc([N+](=O)[O-])o1`, the efficacy in test [1] was -41.4%. Further, the AC50 in test [2], in test [3] and in test [5] was 3.16 µM (active) each time. Further, the compound was called inactive in test [4].

Take `CO/N=C(/C(=O)N[C@@H]1C(=O)N2C(C(=O)O)=C(Cn3nnc(C)n3)CS[C@H]12)c1csc(N)n1`: the efficacy in test [1] is 14.5%. Moreover, the compound was called inactive in test [2], in test [3], in test [4] and in test [5].

On to `Sc1ccccc1Cl`, for which the efficacy in test [1] is 41.3%. Moreover, the compound was called inactive in test [2], in test [3], in test [4] and in test [5].

For the compound `Clc1ccccc1C(c1ccccc1)(c1ccccc1)n1ccnc1`, the efficacy in test [1] is 24.5%. Further, the AC50 in test [2] and in test [5] was 39.8 µM (active) in each case. In addition, the result in test [3] and in test [4] was inactive.

As for `CC(C)(C)C(=O)C(Oc1ccc(Cl)cc1)n1ccnc1` (stereo not given), the efficacy in test [1] was 12.3%. In addition, the AC50 in test [2] and in test [5] was 39.8 µM (active) each time. In addition, the result in test [3] and in test [4] was inactive.

With `CCN1CCN(c2cc(-c3ccc(F)cc3)c3c(n2)CCCCCC3)CC1`, the efficacy in test [1] was 32.1%. Also, the AC50 in test [2] is 1.41 µM (active); in test [3], 1.78 µM (active); in test [5], 1.78 µM (active). Also, the compound was called inactive in test [4].

Turning to `COc1ccc2c3c1O[C@H]1[C@@H](O)C=C[C@H]4[C@@H](C2)N(C)CC[C@@]341`, the efficacy in test [1] is 44%. Also, the AC50 was 28.2 µM (active) in test [2] and 31.6 µM (active) in test [5]. In addition, the result in test [3] and in test [4] was inactive.

Take `CC(C)OC(=O)c1cc2c(OCC(O)CNC(C)(C)C)cccc2[nH]1` (stereo not given): the efficacy in test [1] is -19.4%. Moreover, the AC50 in test [2] is 28.2 µM (active); in test [3], 31.6 µM (active); in test [5] it was 31.6 µM (active). In addition, in test [4], the call was inactive.

Take `C=CCOc1cc(Cl)ccc1C(=O)NCCN(CC)CC`: the efficacy in test [1] was -28.4%. The AC50 in test [2] was 14.1 µM (active); in test [3] it was 15.8 µM (active); in test [5] it was 15.8 µM (active). The outcome in test [4] was inactive.

For the compound `CN(C)CCN1C(=O)c2ccccc2N(C)c2ccccc21`, in test [1], the efficacy was -25.3%. The AC50 in test [2] and in test [5] was 39.8 µM (active) throughout. The outcome in test [3] and in test [4] was inactive.

For `COc1ccc(CN(CCN(C)C)c2ccccn2)cc1`, in test [1], the efficacy was 22.5%. Moreover, the AC50 in test [2], in test [3] and in test [5] was 15.8 µM (active) in each case. Further, in test [4], the result was inactive.

On to `CC(C)(C)CC(C)(C)c1ccc(O)c(Cc2ccc(Cl)cc2Cl)c1`, for which the efficacy in test [1] is 12.2%. Besides, the AC50 was 22.4 µM (active) in test [2], 14.1 µM (active) in test [3] and 14.1 µM (active) in test [5]. Moreover, the result in test [4] was inactive.

Consider `O=C(OCc1ccccc1)c1ccc(O)cc1`, for which, in test [1], the efficacy is -29.7%. In addition, the AC50 in test [2] was 22.4 µM (active). For the same compound, the result in test [3], in test [4] and in test [5] was inactive.

Consider `COc1ccc2nc(NC(=O)Nc3ccccc3)sc2c1`, for which, in test [1], the efficacy was -33.8%. Moreover, the values for the AC50 in test [2], in test [3] and in test [5] were 22.4 µM (active), 15.8 µM (active) and 15.8 µM (active), respectively. Besides, in test [4], the outcome was inactive.

Turning to `N=C(N)c1ccc2cc(OC(=O)c3ccc(N=C(N)N)cc3)ccc2c1`, in test [1], the efficacy is 15%. Moreover, the outcome in test [2], in test [3], in test [4] and in test [5] was inactive.

As to `NC1(c2ccccc2)CCCCC1`, the efficacy in test [1] is 44.3%. In addition, the AC50 in test [2] is 35.5 µM (active); in test [3] it was 31.6 µM (active); in test [5], 31.6 µM (active). The compound was called inactive in test [4].

`O=C(CBr)Nc1ccc(Cl)cc1C(=O)c1ccccc1F`: the efficacy in test [1] was 28%. Further, the AC50 in test [2], in test [3] and in test [5] was 17.8 µM (active) throughout. Moreover, in test [4], the outcome was inactive.

Consider `C/C=C(/C(=C/C)c1ccc(O)cc1)c1ccc(O)cc1`, for which, in test [1], the efficacy is -16.1%. The AC50 in test [2] is 28.2 µM (active). Moreover, the outcome in test [3], in test [4] and in test [5] was inactive.

In the case of `CO[C@]1(NC(=O)CSC(F)F)C(=O)N2C(C(=O)O)=C(CSc3nnnn3CCO)CO[C@H]21`, the efficacy in test [1] was -28.6%. The call in test [2], in test [3], in test [4] and in test [5] was inactive.

With `CNC(=O)NC(O)C(Cl)(Cl)Cl` (stereo not given), the efficacy in test [1] is -36.8%. Besides, the result in test [2], in test [3], in test [4] and in test [5] was inactive.

Regarding `CCC1(CC)C(=O)NC(=O)NC1=O`, in test [1], the efficacy was -16.1%. In addition, the compound was classed as inactive in test [2], in test [3], in test [4] and in test [5].

As to `Nc1ccc(N=Nc2ccccc2)c(N)n1`, in test [1], the efficacy is -23.7%. In addition, the AC50 in test [2] and in test [5] was 39.8 µM (active) each time. In addition, the outcome in test [3] and in test [4] was inactive.

For `CCN(CC)CCOc1ccc2c(c1)C(=O)c1cc(OCCN(CC)CC)ccc1-2`, the efficacy in test [1] was 9%. Moreover, the AC50 in test [2], in test [3] and in test [5] was 1.41 µM (active) in each case. In test [4], the compound was called inactive.

In the case of `OC(CCN1CCCCC1)(c1ccccc1)C1CC2C=CC1C2` (stereo not given), in test [1], the efficacy was -14.6%. Besides, the AC50 in test [2] was 12.6 µM (active). In addition, the result in test [3], in test [4] and in test [5] was inactive.

Take `Cc1cc(CC(=O)O)n(C)c1C(=O)c1ccc(Cl)cc1`: the efficacy in test [1] was 24%. The compound was called inactive in test [2], in test [3], in test [4] and in test [5].

Consider `CC(C)=CCOc1ccc(/C=C/C(=O)c2ccc(OCC=C(C)C)cc2OCC(=O)O)cc1`, for which the efficacy in test [1] was -15.5%. Also, the outcome in test [2], in test [3], in test [4] and in test [5] was inactive.
